# Screening results from PubChem.
# MCF10A rerep: A quantitative high throughput screen for small molecules that induce DNA re-replication in MCF 10a normal breast cells. AID 624296, 2012. Potency, µM (doses to about 46.1 µM), inactives show at the top dose activity, positive = re-replication, actives largely listed as activators. 350,000 compounds, 2.9% hits. MCF 10A DNA re-replication, Hoechst nuclear intensity, 48 h; also: % of control where 0% means no effect; nearly all actives have a fitted effect of over 50% in size
# ELG1 DNA repair: qHTS screen for small molecules that inhibit ELG1-dependent DNA repair in human embryonic kidney (HEK293T) cells expressing luciferase-tagged ELG1 | 330,000 compounds, 2.3% hits | AID 504467, 2011 | Potency, µM (series often up to 46.1 µM), inactives show at the top dose activity change, negative = inhibition, most hits filed as inhibitors | HEK293T ELG1-luciferase reporter, luminescence, 16 h; DNA damage induced by 5-fluorouridine; also: % is scaled to controls: 0 for no effect and ±100 for the full control effect; nearly all actives have a fitted effect of over 55% in size
#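 HEK293T cells expressing luciferase-tagged ELG1 (2,000/well) received 5-Fluorouridine plus compound or DMSO for 16 hr at 37 °C. Luciferase was read by ONE-Glo luminescence after 30 min at room temperature.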
# RORgamma inh: qHTS for inhibitors of ROR gamma transcriptional activity; Nuclear receptor ROR-gamma (Mus musculus), P51450; Drosophila S2 Gal4-RORgamma UAS-luciferase reporter, 20 h; Potency, µM (doses to about 53.6 µM), without a hit: top-dose activity change, negative = inhibition, hits mostly inhibitors; 310,000 compounds, 5.4% hits; also: % is scaled to controls: 0 for no effect and ±100 for the full control effect; nearly all actives have a fitted effect of over 60% in size
# Target sequence (P51450 whole entry, looked up, the tested form may be a part): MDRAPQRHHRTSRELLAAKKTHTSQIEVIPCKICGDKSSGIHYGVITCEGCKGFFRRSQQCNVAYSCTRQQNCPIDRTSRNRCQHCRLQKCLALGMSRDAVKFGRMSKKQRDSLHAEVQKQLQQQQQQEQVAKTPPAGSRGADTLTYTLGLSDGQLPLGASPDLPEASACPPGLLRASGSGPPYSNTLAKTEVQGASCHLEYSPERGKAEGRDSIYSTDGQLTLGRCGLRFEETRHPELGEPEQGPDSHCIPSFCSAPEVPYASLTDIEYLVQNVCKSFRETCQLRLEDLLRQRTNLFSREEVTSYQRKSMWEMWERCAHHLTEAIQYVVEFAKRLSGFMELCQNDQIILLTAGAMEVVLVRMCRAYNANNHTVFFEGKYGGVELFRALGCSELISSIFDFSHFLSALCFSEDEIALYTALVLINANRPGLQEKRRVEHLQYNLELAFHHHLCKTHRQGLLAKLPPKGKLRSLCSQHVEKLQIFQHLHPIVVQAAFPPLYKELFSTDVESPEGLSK
#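 In this cell-based reporter format, copper sulfate (700 uM final) drives Gal4–ROR gamma fusion expression from a metallothionein promoter in Drosophila Schneider cells; compounds preincubated 1 hr, reporter read after 20 hr at ambient temperature.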
# Gal4-VP16 FLuc: VP16 counterscreen qHTS for inhibitors of ROR gamma transcriptional activity. Potency, µM (doses to about 53.6 µM), for the others: top-dose activity, negative = inhibition, actives largely listed as inhibitors. 310,000 compounds, 3.5% hits. Drosophila S2 Gal4-VP16 UAS-luciferase, luminescence, 20 h;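 also: Gal4-VP16 expression switched on by copper sulfate through the metallothionein promoter; % is scaled to controls: 0 for no effect and ±100 for the full control effect; nearly all actives have a fitted effect of over 50% in size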
# SW480 rerep: A quantitative high throughput screen for small molecules that induce DNA re-replication in SW480 colon adenocarcinoma cells; SW480 DNA re-replication, Hoechst DNA content imaging, 48 h; Potency, µM (highest dose often 46.1 µM), inactives show at the highest dose re-replication activation, usual class: activators; 340,000 compounds, 1.8% hits; AID 624297, 2012; also: % of control where 0% means no effect; nearly all actives have a fitted effect of over 55% in size
#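 Readout is total intensity of Hoechst-stained nuclei, excited at 405 nm and collected at 500-530 nm. Compound treatment lasted 48 hr at 37 C in 5% CO2 before staining.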
# Numbers without * were called inactive; ? = inconclusive; nt = not tested or not shown; ! = a repeat was not active; [ ] = dose if it differs, or a comment. The list is not random: actives were taken first. Their share in the collection is about 10%. Calls follow the shape of the dose curve; as a rule, active = well fitted curve in the direction sought with a large enough effect; inconclusive = small, poorly fitted or top-dose-only effect, or another doubt; inactive = no such curve, though single readings can be large; an effect the other way counts as inactive or inconclusive. Potency is read from the fitted curve at half-maximal effect.
SMILES,MCF10A rerep,ELG1 DNA repair,RORgamma inh,Gal4-VP16 FLuc,SW480 rerep
CCC(C)NC(=O)CSc1nc2ccccc2c(=O)n1Cc1ccc(OC)cc1 (stereo unspecified),3%,?,8%,10µM*,-4%
COc1ccc(Oc2cccc(Cl)c2CNC(=O)CCCC(=O)O)cc1,-1%,?,0%,1%,?
CC(=O)c1ccc(CC2SC(N)=NC2=O)cc1 (stereo unspecified),17%,2%,21%[1.91 µM],4%,-3%
CC(=O)NNC(=O)c1cc2sccc2s1,-1%,?,-12%,-10%,-21%
Cc1cc(C)c2sc(N(CCN(C)C)C(=O)CCS(=O)(=O)c3ccccc3)nc2c1,?,-5%,?,?,27%
COc1ccc(S(=O)(=O)N2CCN(c3ccccc3OC)CC2)cc1C(=O)N1CCCCC1,-4%,-9%,0%,-21%,-5%
COc1ccc(-c2ccc3c(N)c(C(=O)c4cccc(OC)c4)sc3n2)cc1,21µM*,?,-3%,-5%,?
Cc1ccc(-n2c(CCc3ccccc3)n[nH]c2=S)cc1C,1%,2%,-15%[1.91 µM],?,-24%
COc1ccccc1NC(=S)NCc1ccccc1Cl,-1%,-8%,8.9µM*,7.1µM*,-1%
Nc1ncnc2c1ncn2[C@@H]1O[C@H](CNS(=O)(=O)c2ccc3c(c2)CCN(C(=O)C(F)(F)F)C3)[C@@H](O)[C@H]1O,-5%,2%,nt,nt,-1%
CCOC(=O)Cc1c(C)nc2c(-c3ccccc3)c[nH]n2c1=O,?,2%,7.9µM*,-7%[0.365 µM],-4%
CS(=O)(=O)NCCSCc1c(F)cccc1Cl,28%,0%,?,nt,-13%
COc1ccccc1CNC(=O)c1cnn2c(C(F)F)cc(C)nc12,14%,23µM*,12%,5%,-2%
CCOc1ccc(-c2c(C(=O)N/N=C/c3c[nH]c4ccccc34)nnn2-c2nonc2N)cc1,2%,?,?,3.2µM*,-1%
COc1ccc(/C=C/C(=O)c2cccs2)c(OC)c1,nt,nt,13µM*,35µM*,nt
Cc1nn(Cc2c(Cl)cccc2Cl)c(C)c1NC(=O)c1sc2ccccc2c1Cl,10µM*,0%,-1%,5%,?
NC(=O)c1ccsc1NC(=O)c1ccc([N+](=O)[O-])o1,3.7µM*,14%,nt,nt,?
COCCn1c(=S)[nH]c2cc(C(=O)N(CCO)Cc3ccccc3)ccc2c1=O,4%,-7%,11µM*,?,2%
CCOC(=O)C(Cc1nc(OCc2ccccc2)cc(OCc2ccccc2)n1)=NO,21µM*,nt,nt,nt,12%
Cn1c(=O)c2c(nc(CN3CCN(Cc4ccccc4)CC3)n2CCN2CCOCC2)n(C)c1=O,4%,1%,1.6µM*,2%,-7%
[O-][n+]1c(/C=C/c2ccccc2)ccc2ccccc21,21µM*,?,?,?,18µM*
O=C(c1noc2c1CCCC2)N1CCC(CO)(Cc2ccccc2Cl)CC1,?,21µM*,4%,2%,1%
C/C(=N/NC(=O)c1ccncc1)c1ccc(NC(=O)c2ccccc2)cc1,-4%,?,-21%,7%,-5%
O=c1oc(-c2ccccc2)cc(Cl)c1Cl,2.9µM*,?,11µM*,10µM*,9.2µM*
O=C(COc1cccc2cccnc12)NNC(=S)Nc1ccccc1,nt,0%,0.89µM*,-2%,nt
SMILES,MCF10A rerep,ELG1 DNA repair,RORgamma inh,Gal4-VP16 FLuc,SW480 rerep
O=C1/C(=C/c2ccc(N3CCCC3)cc2)NC(=S)N1C1CC1,-5%,?,7.1µM*,11µM*,-3%
O=C(c1cc(C2CC2)nn1-c1ccccc1)N1CCN(S(=O)(=O)c2c(F)cccc2F)CC1,13%,?,nt,nt,6%
CCc1ccc(NC(=O)C2(c3ccccc3)CC2(Cl)Cl)cc1 (stereo unspecified),23µM*,0%,37%,9%,?
CNc1nc(SCc2ccccc2Cl)nc2c1CCCC2,18µM*,?,?,?,0%[9.22 µM]
CCOC(=O)Cc1csc(N/N=C/c2cccc([N+](=O)[O-])c2)n1,0%,-28%,?,-22%,4%
Cc1ccc(-n2nc(C)c3c(C(=O)OCC(=O)N(C)C4CCS(=O)(=O)C4)cc(-c4ccccc4)nc32)cc1 (stereo unspecified),21µM*!,-25%,-26%,-6%,4%
Cc1ccc(-n2c(CCc3ccccc3)nnc2SCC(=O)NCc2ccccc2)cc1C,?,?,?,?,10%
CC(C)N(C(=O)CSc1nnc(-c2ccc3c(c2)OCO3)n1C)C(C)C,3%,17%,-3%,-5%,-7%
COc1ccccc1OCCSc1nc2ccccc2c(=O)[nH]1,21µM*,?,26%,13%,0%
Cc1nnc(SCC(=O)Nc2ccc([N+](=O)[O-])cc2)n1CC1CCCO1 (stereo unspecified),3%,1%,-3%,-3%,23µM*
COc1ccc(Cl)cc1NC(=S)NCc1cccs1,-22%,17%,10µM*,?,29%
NC(=O)c1cc([N+](=O)[O-])c(Cl)cc1NCc1ccccn1,-10%,2%,nt,nt,?
CCC(C)c1ccc(NC(=S)NC2CCN(Cc3ccccc3)CC2)cc1 (stereo unspecified),?,?,7.1µM*,7.1µM*,?
BrC(Br)C(Br)Br,nt,nt,1%,11%,nt
CC(C)OC(=O)Cn1c(-c2ccccc2)c(-c2ccccc2)nnc1=O,-2%,0%,nt,nt,9%
C(=N\Nc1nc(Nc2ccccc2)nc(N2CCOCC2)n1)/c1c[nH]c2ccccc12,16µM*,16µM*,-29%,-8%,0.82µM*
CC(C)(C)c1ccc(C(=O)Nc2ccc(C(=O)NCc3cccnc3)cc2)cc1,27%,0.52µM*,?,28µM*,?
Cc1cccc(CN2CCN([C@@H](c3ccccc3)c3ccc(Cl)cc3)CC2)c1,?,nt,8%[2.98 µM],1%[17 µM],7%[20.6 µM]
Cn1c(N)c(C(=O)COC(=O)c2cncc(Br)c2)c(=O)n(C)c1=O,6%,?,-18%,0%,1%
S=C(NCc1ccccc1)NCc1ccc(Cl)cc1,4%,2%,?,?,2%
CCCCNC(=S)N(C)/N=C/c1ccccc1F,-1%,7%,-42%,-24%,-6%
CCn1c(SCC(=O)c2c[nH]c3ccccc23)nnc1-c1cccs1,?,-18%,30%,4%,15µM*
O=C1c2cccc3cccc(c23)C(=O)N1CC1CCN(CC(O)COc2ccc3ccccc3c2)CC1 (stereo unspecified),?,?,27%,-9%,?
